# Reference: publication PMC7862700, “An all-to-all approach to the identification of sequence-specific readers for epigenetic DNA modifications on cytosine”
# Key:
# Experiment in all cases: DAPPL (digital affinity profiling via proximity ligation, sequencing); 10 mM Tris-HCl pH 7.5, 50 mM NaCl, 1 mM DTT, 4% glycerol, room temperature, 30 min; GST-TFs on glutathione beads, 16-mer random dsDNA library, 0.1% formaldehyde crosslink after washing; high values mean tight binding
# FLI1 = target: T1, FLI1 (Homo sapiens, UniProt Q01543 1-452); details: protein: recombinant; tags: N-terminal GST; dsDNA, one strand shown
# T1 sequence: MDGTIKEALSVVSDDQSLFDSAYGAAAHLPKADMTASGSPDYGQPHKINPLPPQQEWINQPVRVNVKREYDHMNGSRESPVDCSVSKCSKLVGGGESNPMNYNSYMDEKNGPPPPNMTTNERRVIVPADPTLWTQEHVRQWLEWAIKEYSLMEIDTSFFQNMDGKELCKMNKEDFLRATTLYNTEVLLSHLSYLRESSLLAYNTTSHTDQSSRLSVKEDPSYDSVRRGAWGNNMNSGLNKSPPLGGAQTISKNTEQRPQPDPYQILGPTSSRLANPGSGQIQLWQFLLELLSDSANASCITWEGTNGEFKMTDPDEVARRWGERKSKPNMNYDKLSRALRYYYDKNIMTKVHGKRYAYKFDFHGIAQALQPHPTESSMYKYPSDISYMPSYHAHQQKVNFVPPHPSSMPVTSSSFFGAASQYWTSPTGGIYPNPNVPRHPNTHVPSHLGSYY
# Procedure, shortened: (§1)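 Pools were built from human transcription factors expressed in yeast as GST fusions, captured on glutathione beads and DNA-barcoded, along with a tag-only sample. Incubation with 200 nmole of a 16-mer random double-stranded DNA library lasted 30 min at room temperature in Tris/NaCl/DTT/glycerol buffer, and was followed by washing, 0.1% formaldehyde crosslinking, proximity ligation, PCR amplification and Illumina NextSeq500 sequencing. Binding signal is the quotient of each hexamer's read frequency for a factor and its frequency for the tag-only sample.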
# ELK1 = target: T2, ELK1 (Homo sapiens, UniProt P19419 1-428); details: protein: recombinant; tags: N-terminal GST; dsDNA, one strand shown
# T2 sequence: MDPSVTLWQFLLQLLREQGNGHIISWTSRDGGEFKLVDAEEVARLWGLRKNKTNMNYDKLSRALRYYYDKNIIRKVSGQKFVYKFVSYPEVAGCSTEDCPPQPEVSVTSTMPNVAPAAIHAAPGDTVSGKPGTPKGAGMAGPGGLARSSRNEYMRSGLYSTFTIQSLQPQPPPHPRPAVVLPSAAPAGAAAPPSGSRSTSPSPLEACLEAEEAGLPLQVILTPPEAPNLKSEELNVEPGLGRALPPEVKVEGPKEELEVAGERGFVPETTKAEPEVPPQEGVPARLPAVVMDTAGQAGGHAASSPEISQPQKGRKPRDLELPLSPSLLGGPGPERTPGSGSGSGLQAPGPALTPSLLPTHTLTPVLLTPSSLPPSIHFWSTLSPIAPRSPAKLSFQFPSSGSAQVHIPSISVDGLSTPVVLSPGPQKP
# Procedure, shortened: as §1
# GABPA = target: T3, GABPA (Homo sapiens, UniProt Q06546 1-454); details: protein: recombinant; tags: N-terminal GST; dsDNA, one strand shown
# T3 sequence: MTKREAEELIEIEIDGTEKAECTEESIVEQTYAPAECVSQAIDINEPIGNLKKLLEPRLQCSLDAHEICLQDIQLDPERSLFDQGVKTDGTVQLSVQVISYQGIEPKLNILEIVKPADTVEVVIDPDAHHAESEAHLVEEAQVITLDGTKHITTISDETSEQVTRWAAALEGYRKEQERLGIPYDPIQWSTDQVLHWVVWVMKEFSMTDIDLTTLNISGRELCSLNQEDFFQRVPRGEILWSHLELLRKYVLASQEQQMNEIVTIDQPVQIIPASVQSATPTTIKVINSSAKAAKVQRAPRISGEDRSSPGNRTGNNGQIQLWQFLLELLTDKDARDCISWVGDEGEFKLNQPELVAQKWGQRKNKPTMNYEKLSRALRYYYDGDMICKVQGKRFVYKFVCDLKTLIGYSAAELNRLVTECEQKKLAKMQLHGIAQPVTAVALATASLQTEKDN
# Procedure, shortened: as §1
# ERG = target: T4, ERG (Homo sapiens, UniProt P11308 1-479); details: protein: recombinant; tags: N-terminal GST; dsDNA, one strand shown
# T4 sequence: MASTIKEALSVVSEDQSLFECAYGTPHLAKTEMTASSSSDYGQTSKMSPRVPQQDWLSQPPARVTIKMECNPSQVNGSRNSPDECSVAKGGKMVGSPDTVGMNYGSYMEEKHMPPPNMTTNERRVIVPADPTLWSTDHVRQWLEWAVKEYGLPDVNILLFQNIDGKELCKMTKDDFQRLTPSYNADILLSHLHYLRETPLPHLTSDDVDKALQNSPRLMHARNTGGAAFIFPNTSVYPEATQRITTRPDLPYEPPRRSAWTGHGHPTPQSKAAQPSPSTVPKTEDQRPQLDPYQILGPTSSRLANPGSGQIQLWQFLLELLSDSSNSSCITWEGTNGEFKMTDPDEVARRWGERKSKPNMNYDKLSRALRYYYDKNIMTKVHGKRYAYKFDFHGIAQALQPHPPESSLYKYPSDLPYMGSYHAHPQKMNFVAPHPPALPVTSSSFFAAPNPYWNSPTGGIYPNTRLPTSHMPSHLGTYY
# Procedure, shortened: as §1
# ELF1 = ELF1 (Homo sapiens, UniProt P32519 1-619); details: protein: recombinant; tags: N-terminal GST; dsDNA, one strand shown
# Procedure, shortened: as §1
# EHF = target: T5, EHF (Homo sapiens, UniProt Q9NZC4 1-300); details: protein: recombinant; tags: N-terminal GST; dsDNA, one strand shown
# T5 sequence: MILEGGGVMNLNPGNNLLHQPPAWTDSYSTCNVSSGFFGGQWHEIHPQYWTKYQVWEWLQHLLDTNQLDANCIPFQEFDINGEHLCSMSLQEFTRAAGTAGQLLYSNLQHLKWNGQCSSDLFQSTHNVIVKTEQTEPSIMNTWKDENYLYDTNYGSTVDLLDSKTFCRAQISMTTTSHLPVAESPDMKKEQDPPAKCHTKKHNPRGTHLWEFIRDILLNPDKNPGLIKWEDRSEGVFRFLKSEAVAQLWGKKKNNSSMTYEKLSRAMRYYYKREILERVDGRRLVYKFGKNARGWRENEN
# Procedure, shortened: as §1
# SPI1 = SPI1 (Homo sapiens, UniProt P17947 1-270); details: protein: recombinant; tags: N-terminal GST; dsDNA, one strand shown
# Procedure, shortened: as §1
# SPIB = SPIB (Homo sapiens, UniProt Q01892 1-262); details: protein: recombinant; tags: N-terminal GST; dsDNA, one strand shown
# Procedure, shortened: as §1
# ELK3 = target: T6, ELK3 (Homo sapiens, UniProt P41970 1-407); details: protein: recombinant; tags: N-terminal GST; dsDNA, one strand shown
# T6 sequence: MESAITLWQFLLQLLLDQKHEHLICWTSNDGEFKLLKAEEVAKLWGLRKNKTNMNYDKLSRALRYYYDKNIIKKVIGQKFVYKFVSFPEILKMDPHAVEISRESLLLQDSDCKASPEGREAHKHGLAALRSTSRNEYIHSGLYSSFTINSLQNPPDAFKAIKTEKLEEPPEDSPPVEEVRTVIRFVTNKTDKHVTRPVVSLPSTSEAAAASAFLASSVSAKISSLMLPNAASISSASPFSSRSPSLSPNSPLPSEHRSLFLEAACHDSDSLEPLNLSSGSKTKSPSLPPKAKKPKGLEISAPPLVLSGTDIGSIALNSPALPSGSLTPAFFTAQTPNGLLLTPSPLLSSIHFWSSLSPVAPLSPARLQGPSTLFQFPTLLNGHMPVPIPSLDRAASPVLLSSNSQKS
# Procedure, shortened: as §1
# FEV = target: T7, FEV (Homo sapiens, UniProt Q99581 1-238); details: protein: recombinant; tags: N-terminal GST; dsDNA, one strand shown
# T7 sequence: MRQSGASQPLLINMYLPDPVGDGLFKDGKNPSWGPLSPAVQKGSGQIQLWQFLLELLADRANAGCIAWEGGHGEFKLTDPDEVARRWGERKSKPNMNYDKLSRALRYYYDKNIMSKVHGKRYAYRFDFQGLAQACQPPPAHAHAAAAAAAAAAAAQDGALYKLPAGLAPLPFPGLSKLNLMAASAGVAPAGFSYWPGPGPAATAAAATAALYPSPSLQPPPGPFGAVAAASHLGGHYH
# Procedure, shortened: as §1
# ETV5 = ETV5 (Homo sapiens, UniProt P41161 1-510); details: protein: recombinant; tags: N-terminal GST; dsDNA, one strand shown
# Procedure, shortened: as §1
# HSF1 = HSF1 (Homo sapiens, UniProt Q00613 1-529); details: protein: recombinant; tags: N-terminal GST; chain copies: 3; dsDNA, one strand shown
# Procedure, shortened: as §1
# SPIC = target: T8, SPIC (Homo sapiens, UniProt Q8N5J4 1-248); details: protein: recombinant; tags: N-terminal GST; dsDNA, one strand shown
# T8 sequence: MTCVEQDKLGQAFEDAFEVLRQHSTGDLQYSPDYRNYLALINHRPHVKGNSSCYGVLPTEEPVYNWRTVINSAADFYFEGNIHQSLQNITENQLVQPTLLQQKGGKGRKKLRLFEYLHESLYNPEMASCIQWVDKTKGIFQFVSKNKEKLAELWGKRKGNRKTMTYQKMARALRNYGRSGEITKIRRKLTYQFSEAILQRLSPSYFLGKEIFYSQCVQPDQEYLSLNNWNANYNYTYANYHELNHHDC
# Procedure, shortened: as §1
# ELF4 = ELF4 (Homo sapiens, UniProt Q99607 1-663); details: protein: recombinant; tags: N-terminal GST; dsDNA, one strand shown
# Procedure, shortened: as §1
# ELK4 = target: T9, ELK4 (Homo sapiens, UniProt P28324-2 1-405); details: protein: recombinant; tags: N-terminal GST; dsDNA, one strand shown
# T9 sequence: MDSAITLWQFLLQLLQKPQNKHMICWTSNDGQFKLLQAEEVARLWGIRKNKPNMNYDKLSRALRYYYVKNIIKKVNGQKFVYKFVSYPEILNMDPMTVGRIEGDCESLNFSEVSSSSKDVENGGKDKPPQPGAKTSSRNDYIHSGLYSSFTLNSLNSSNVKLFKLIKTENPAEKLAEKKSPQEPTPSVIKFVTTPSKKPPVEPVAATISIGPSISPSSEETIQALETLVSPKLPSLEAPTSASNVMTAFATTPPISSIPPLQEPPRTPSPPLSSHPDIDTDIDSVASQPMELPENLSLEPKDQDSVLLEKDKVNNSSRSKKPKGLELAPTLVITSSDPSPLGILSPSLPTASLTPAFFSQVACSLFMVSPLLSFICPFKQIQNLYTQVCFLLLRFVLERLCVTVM
# Procedure, shortened: as §1
# ETV2 = target: T10, ETV2 (Homo sapiens, UniProt O00321 1-342); details: protein: recombinant; tags: N-terminal GST; dsDNA, one strand shown
# T10 sequence: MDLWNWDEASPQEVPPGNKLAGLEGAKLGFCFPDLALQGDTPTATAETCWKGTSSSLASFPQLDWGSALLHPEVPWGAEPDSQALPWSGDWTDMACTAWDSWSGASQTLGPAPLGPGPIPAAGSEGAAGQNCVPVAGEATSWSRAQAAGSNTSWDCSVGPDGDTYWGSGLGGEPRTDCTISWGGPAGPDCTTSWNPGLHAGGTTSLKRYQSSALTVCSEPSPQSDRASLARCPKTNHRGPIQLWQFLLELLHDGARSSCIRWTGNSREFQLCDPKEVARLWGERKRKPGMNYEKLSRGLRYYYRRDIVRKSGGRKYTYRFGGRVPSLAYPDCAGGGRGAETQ
# Procedure, shortened: as §1
# ELF3 = target: T11, ELF3 (Homo sapiens, UniProt P78545 1-371); details: protein: recombinant; tags: N-terminal GST; dsDNA, one strand shown
# T11 sequence: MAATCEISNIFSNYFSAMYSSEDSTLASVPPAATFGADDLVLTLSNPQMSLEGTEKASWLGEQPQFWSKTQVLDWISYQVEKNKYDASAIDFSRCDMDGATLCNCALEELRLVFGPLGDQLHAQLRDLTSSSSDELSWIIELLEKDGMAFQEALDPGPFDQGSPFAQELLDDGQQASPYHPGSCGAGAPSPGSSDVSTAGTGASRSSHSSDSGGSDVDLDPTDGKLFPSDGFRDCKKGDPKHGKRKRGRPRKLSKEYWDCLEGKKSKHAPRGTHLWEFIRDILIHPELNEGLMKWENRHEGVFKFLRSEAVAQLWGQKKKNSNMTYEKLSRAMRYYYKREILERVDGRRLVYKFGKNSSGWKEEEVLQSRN
# Procedure, shortened: as §1
# CRX = CRX (Homo sapiens, UniProt O43186 1-299); details: protein: recombinant; tags: N-terminal GST; dsDNA, one strand shown
# Procedure, shortened: as §1
# ETV1 = ETV1 (Homo sapiens, UniProt P50549 1-477); details: protein: recombinant; tags: N-terminal GST; dsDNA, one strand shown
# Procedure, shortened: as §1
# Sequence of ETV5 (P41161 whole entry): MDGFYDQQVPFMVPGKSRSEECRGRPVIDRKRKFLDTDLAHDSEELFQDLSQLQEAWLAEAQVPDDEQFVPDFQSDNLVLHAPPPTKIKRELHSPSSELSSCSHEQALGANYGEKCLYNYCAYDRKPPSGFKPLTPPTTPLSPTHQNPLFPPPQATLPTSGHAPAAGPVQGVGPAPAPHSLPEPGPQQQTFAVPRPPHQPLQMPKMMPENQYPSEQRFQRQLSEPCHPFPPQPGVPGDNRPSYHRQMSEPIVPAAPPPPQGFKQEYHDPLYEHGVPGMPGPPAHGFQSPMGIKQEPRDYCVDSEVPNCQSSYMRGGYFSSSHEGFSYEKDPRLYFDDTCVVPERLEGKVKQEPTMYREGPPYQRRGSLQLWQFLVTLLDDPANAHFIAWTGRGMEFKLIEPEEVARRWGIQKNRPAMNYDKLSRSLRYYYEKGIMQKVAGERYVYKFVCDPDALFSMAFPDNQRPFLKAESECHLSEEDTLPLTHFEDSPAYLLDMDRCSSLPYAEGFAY
# Sequence of ETV1 (P50549 whole entry): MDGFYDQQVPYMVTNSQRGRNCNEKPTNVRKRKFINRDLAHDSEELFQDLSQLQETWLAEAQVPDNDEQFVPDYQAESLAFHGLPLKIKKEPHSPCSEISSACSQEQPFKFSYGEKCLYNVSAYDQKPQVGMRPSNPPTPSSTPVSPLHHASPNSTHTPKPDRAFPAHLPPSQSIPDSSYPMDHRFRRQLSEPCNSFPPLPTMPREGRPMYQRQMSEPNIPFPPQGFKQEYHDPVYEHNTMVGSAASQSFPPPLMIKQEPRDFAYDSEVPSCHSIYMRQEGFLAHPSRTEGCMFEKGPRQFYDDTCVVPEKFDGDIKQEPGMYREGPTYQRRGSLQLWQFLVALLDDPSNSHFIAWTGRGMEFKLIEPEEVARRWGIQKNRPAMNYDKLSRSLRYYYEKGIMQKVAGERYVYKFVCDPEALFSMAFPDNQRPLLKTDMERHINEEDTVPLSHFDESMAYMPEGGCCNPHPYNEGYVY
# Sequence of CRX (O43186 whole entry): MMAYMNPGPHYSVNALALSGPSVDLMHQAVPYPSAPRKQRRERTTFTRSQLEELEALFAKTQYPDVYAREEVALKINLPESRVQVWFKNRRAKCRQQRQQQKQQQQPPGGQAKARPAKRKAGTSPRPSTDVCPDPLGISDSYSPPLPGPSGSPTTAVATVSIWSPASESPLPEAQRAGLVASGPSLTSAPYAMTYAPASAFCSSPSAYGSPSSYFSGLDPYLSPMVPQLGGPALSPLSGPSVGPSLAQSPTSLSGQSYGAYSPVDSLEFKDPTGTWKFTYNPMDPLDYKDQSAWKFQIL
# Sequence of ELF1 (P32519 whole entry): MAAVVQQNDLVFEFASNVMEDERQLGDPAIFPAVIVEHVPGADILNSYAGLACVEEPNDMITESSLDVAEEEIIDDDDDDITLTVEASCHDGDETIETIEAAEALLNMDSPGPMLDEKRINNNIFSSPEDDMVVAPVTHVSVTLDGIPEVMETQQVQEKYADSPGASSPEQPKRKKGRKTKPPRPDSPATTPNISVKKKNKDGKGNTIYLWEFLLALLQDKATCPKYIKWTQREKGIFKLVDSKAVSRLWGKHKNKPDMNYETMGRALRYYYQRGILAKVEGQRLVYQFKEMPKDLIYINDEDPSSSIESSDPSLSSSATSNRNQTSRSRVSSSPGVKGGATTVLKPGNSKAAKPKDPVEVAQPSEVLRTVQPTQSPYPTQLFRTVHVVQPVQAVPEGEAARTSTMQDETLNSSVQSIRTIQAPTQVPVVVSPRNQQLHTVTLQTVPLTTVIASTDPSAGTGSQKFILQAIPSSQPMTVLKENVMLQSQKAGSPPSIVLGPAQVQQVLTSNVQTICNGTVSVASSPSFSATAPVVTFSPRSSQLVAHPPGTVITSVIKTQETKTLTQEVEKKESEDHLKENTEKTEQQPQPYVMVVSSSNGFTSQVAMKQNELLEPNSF
# Sequence of ELF4 (Q99607 whole entry): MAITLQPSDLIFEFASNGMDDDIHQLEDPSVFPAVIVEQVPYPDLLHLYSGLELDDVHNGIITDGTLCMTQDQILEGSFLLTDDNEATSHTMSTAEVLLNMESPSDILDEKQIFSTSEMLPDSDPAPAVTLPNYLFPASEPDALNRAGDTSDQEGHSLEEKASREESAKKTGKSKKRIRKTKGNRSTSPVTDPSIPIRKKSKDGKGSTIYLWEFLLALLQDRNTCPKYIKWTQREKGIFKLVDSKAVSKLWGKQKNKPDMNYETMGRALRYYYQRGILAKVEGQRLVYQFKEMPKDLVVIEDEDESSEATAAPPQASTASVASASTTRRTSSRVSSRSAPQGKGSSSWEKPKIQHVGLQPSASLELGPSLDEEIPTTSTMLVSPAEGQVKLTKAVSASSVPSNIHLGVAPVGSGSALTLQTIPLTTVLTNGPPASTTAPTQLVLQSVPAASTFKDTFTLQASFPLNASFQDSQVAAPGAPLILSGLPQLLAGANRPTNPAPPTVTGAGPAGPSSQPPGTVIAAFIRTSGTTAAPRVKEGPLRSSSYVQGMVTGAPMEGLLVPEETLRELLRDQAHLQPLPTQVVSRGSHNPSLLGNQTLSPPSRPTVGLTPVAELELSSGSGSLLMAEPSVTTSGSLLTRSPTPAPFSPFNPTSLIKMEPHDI
# Sequence of SPIB (Q01892 whole entry): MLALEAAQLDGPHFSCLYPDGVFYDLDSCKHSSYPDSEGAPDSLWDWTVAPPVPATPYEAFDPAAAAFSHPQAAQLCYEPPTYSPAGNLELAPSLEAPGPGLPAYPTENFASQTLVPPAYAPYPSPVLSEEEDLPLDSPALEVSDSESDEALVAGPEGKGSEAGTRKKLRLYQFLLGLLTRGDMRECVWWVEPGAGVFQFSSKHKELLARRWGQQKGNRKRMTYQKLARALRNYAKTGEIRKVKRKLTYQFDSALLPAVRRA
# Sequence of HSF1 (Q00613 whole entry): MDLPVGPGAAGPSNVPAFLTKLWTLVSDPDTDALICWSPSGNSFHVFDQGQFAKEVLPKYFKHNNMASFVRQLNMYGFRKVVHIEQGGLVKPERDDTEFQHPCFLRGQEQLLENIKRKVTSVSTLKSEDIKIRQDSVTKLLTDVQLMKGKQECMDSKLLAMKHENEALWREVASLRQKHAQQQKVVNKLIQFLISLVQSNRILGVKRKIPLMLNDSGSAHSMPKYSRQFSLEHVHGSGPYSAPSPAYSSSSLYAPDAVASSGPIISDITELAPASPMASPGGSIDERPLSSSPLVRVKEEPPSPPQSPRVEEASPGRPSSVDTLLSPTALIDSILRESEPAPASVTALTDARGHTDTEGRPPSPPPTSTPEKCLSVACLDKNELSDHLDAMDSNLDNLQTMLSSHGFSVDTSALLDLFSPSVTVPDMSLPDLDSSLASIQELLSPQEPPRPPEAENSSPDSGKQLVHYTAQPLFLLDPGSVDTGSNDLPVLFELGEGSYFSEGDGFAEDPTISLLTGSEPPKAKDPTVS
sequence,measurement,setting,value
AACTGG,binding signal,FLI1,"1.22 fold enrichment (6-mer frequency, TF over GST control)"
same,binding signal,ELK1,"1.22 fold enrichment (6-mer frequency, TF over GST control)"
same,binding signal,GABPA,"1.29 fold enrichment (6-mer frequency, TF over GST control)"
same,binding signal,ERG,"1.31 fold enrichment (6-mer frequency, TF over GST control)"
same,binding signal,ELF1,"1.27 fold enrichment (6-mer frequency, TF over GST control)"
same,binding signal,EHF,"1.17 fold enrichment (6-mer frequency, TF over GST control)"
same,binding signal,SPI1,"1.31 fold enrichment (6-mer frequency, TF over GST control)"
same,binding signal,SPIB,"1.25 fold enrichment (6-mer frequency, TF over GST control)"
same,binding signal,ELK3,"1.28 fold enrichment (6-mer frequency, TF over GST control)"
same,binding signal,FEV,"1.12 fold enrichment (6-mer frequency, TF over GST control)"
same,binding signal,ETV5,"1.21 fold enrichment (6-mer frequency, TF over GST control)"
same,binding signal,HSF1,"1.25 fold enrichment (6-mer frequency, TF over GST control)"
same,binding signal,SPIC,"1.38 fold enrichment (6-mer frequency, TF over GST control)"
same,binding signal,ELF4,"1.25 fold enrichment (6-mer frequency, TF over GST control)"
same,binding signal,ELK4,"1.27 fold enrichment (6-mer frequency, TF over GST control)"
same,binding signal,ETV2,"1.31 fold enrichment (6-mer frequency, TF over GST control)"
same,binding signal,ELF3,"1.17 fold enrichment (6-mer frequency, TF over GST control)"
same,binding signal,CRX,"1.16 fold enrichment (6-mer frequency, TF over GST control)"
same,binding signal,ETV1,"1.14 fold enrichment (6-mer frequency, TF over GST control)"
